# Over roughly 16,000 sequences, “rpm ratio (pull-down/input)” has its median near 0.94; the highest 2% begin near 1.7. Many of the other results were omitted from the sample, so the highest values are more common in it than they were.
# Biological target: T1, MBP-FoxP1dN (Mus musculus, UniProt P58462 326-579)
# T1 sequence: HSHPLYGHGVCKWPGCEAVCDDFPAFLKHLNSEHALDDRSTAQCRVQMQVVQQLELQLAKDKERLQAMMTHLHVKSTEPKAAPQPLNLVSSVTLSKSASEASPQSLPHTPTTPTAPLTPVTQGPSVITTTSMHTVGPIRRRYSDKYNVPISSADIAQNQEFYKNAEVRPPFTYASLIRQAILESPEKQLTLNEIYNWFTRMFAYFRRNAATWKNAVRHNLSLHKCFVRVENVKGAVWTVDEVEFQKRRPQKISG
# Experiment: PD-seq (MBP pull-down with sequencing); 20 mM Tris-HCl pH 7.5, 100 mM NaCl, 1.5 mM MgCl2, 0.4 uM protein, 0.1 uM dsDNA library, 30 min, room temperature, amylose pull-down; high values mean tight binding
# Conditions: protein: recombinant; tags: His6-MBP; chain copies: 2; dsDNA, one strand shown
# Summary of the method: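 His6-MBP-tagged mouse FoxP3 or FoxP1 fragment lacking the N-terminus, expressed in E. coli, was mixed at 0.4 µM with 0.1 µM Klenow-filled double-stranded degenerate DNA library. Incubation was 30 min at room temperature in Tris pH 7.5 buffer with NaCl and MgCl2. Complexes were caught on amylose resin and washed three times; DNA was released with proteinase K, PCR-barcoded and Illumina-sequenced. Binding is reads-per-million enrichment, pull-down over input, with replicates pooled.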
row,Sequence,binding signal
1,GATGATTGTTCTCCCAGCTGATGAATTTTTTTTCTCGAGTAAACAAATTTTCCTAATCTTTCTGTTCAAGCGCCATCTAC,0.756 RPM ratio (pull-down/input)
2,GATGATTGTTCTCCCAGCTGATGAATTTGTTTACTCGAGTAAACAAATTTTCCTAATCTTTCTGTTCAAGCGCCATCTAC,2.62 RPM ratio (pull-down/input)
3,GATGATTGTTCTCCCAGCTGATGAATTGTACTCATCGAGTAAACAAATTTTCCTAATCTTTCTGTTCAAGCGCCATCTAC,1.04 RPM ratio (pull-down/input)
4,GATGATTGTTCTCCCAGCTGATGAATTTTGTTATTCGAGTAAACAAATTTTCCTAATCTTTCTGTTCAAGCGCCATCTAC,2.37 RPM ratio (pull-down/input)
5,GATGATTGTTCTCCCAGCTGATGAATTATGAGATTCGAGTAAACAAATTTTCCTAATCTTTCTGTTCAAGCGCCATCTAC,0.995 RPM ratio (pull-down/input)
6,GATGATTGTTCTCCCAGCTGATGAATTGACACAATCGAGTAAACAAATTTTCCTAATCTTTCTGTTCAAGCGCCATCTAC,1.75 RPM ratio (pull-down/input)
7,GATGATTGTTCTCCCAGCTGATGAATTTCTTTGTTCGAGTAAACAAATTTTCCTAATCTTTCTGTTCAAGCGCCATCTAC,0.994 RPM ratio (pull-down/input)
8,GATGATTGTTCTCCCAGCTGATGAATTGATTCACTCGAGTAAACAAATTTTCCTAATCTTTCTGTTCAAGCGCCATCTAC,1.03 RPM ratio (pull-down/input)
9,GATGATTGTTCTCCCAGCTGATGAATTTGTCTTCTCGAGTAAACAAATTTTCCTAATCTTTCTGTTCAAGCGCCATCTAC,1.16 RPM ratio (pull-down/input)
10,GATGATTGTTCTCCCAGCTGATGAATTTCTGTCGTCGAGTAAACAAATTTTCCTAATCTTTCTGTTCAAGCGCCATCTAC,0.96 RPM ratio (pull-down/input)
11,GATGATTGTTCTCCCAGCTGATGAATTCTCAACCTCGAGTAAACAAATTTTCCTAATCTTTCTGTTCAAGCGCCATCTAC,0.795 RPM ratio (pull-down/input)
12,GATGATTGTTCTCCCAGCTGATGAATTTCAAAGTTCGAGTAAACAAATTTTCCTAATCTTTCTGTTCAAGCGCCATCTAC,0.792 RPM ratio (pull-down/input)
13,GATGATTGTTCTCCCAGCTGATGAATTTGTGTGTTCGAGTAAACAAATTTTCCTAATCTTTCTGTTCAAGCGCCATCTAC,1.59 RPM ratio (pull-down/input)
14,GATGATTGTTCTCCCAGCTGATGAATTGTGTTTATCGAGTAAACAAATTTTCCTAATCTTTCTGTTCAAGCGCCATCTAC,2.92 RPM ratio (pull-down/input)
15,GATGATTGTTCTCCCAGCTGATGAATTTCAGTCATCGAGTAAACAAATTTTCCTAATCTTTCTGTTCAAGCGCCATCTAC,1 RPM ratio (pull-down/input)
16,GATGATTGTTCTCCCAGCTGATGAATTGCGCTAGTCGAGTAAACAAATTTTCCTAATCTTTCTGTTCAAGCGCCATCTAC,1.06 RPM ratio (pull-down/input)
17,GATGATTGTTCTCCCAGCTGATGAATTGGCTAAGTCGAGTAAACAAATTTTCCTAATCTTTCTGTTCAAGCGCCATCTAC,0.879 RPM ratio (pull-down/input)

row,Sequence,binding signal
1,GATGATTGTTCTCCCAGCTGATGAATTTTACAAATCGAGTAAACAAATTTTCCTAATCTTTCTGTTCAAGCGCCATCTAC,1.1 RPM ratio (pull-down/input)
2,GATGATTGTTCTCCCAGCTGATGAATTCTCGTCATCGAGTAAACAAATTTTCCTAATCTTTCTGTTCAAGCGCCATCTAC,0.998 RPM ratio (pull-down/input)
3,GATGATTGTTCTCCCAGCTGATGAATTTTTTTTGTCGAGTAAACAAATTTTCCTAATCTTTCTGTTCAAGCGCCATCTAC,0.87 RPM ratio (pull-down/input)
4,GATGATTGTTCTCCCAGCTGATGAATTTTCTGTTTCGAGTAAACAAATTTTCCTAATCTTTCTGTTCAAGCGCCATCTAC,0.977 RPM ratio (pull-down/input)
5,GATGATTGTTCTCCCAGCTGATGAATTGCATTCATCGAGTAAACAAATTTTCCTAATCTTTCTGTTCAAGCGCCATCTAC,1.46 RPM ratio (pull-down/input)
6,GATGATTGTTCTCCCAGCTGATGAATTTATTTCCTCGAGTAAACAAATTTTCCTAATCTTTCTGTTCAAGCGCCATCTAC,1.3 RPM ratio (pull-down/input)
7,GATGATTGTTCTCCCAGCTGATGAATTAAGATGATCGAGTAAACAAATTTTCCTAATCTTTCTGTTCAAGCGCCATCTAC,0.992 RPM ratio (pull-down/input)
8,GATGATTGTTCTCCCAGCTGATGAATTATTGCTGTCGAGTAAACAAATTTTCCTAATCTTTCTGTTCAAGCGCCATCTAC,1.67 RPM ratio (pull-down/input)
9,GATGATTGTTCTCCCAGCTGATGAATTCTGTGGATCGAGTAAACAAATTTTCCTAATCTTTCTGTTCAAGCGCCATCTAC,0.956 RPM ratio (pull-down/input)
10,GATGATTGTTCTCCCAGCTGATGAATTGTCTATTTCGAGTAAACAAATTTTCCTAATCTTTCTGTTCAAGCGCCATCTAC,1.31 RPM ratio (pull-down/input)
11,GATGATTGTTCTCCCAGCTGATGAATTGTTGACCTCGAGTAAACAAATTTTCCTAATCTTTCTGTTCAAGCGCCATCTAC,1.88 RPM ratio (pull-down/input)
12,GATGATTGTTCTCCCAGCTGATGAATTGGTTATTTCGAGTAAACAAATTTTCCTAATCTTTCTGTTCAAGCGCCATCTAC,1.13 RPM ratio (pull-down/input)
13,GATGATTGTTCTCCCAGCTGATGAATTGATGCAATCGAGTAAACAAATTTTCCTAATCTTTCTGTTCAAGCGCCATCTAC,1.96 RPM ratio (pull-down/input)
14,GATGATTGTTCTCCCAGCTGATGAATTCTCTGTTTCGAGTAAACAAATTTTCCTAATCTTTCTGTTCAAGCGCCATCTAC,0.91 RPM ratio (pull-down/input)
15,GATGATTGTTCTCCCAGCTGATGAATTTGCCGGATCGAGTAAACAAATTTTCCTAATCTTTCTGTTCAAGCGCCATCTAC,0.839 RPM ratio (pull-down/input)
16,GATGATTGTTCTCCCAGCTGATGAATTTGTTATGTCGAGTAAACAAATTTTCCTAATCTTTCTGTTCAAGCGCCATCTAC,1.55 RPM ratio (pull-down/input)
17,GATGATTGTTCTCCCAGCTGATGAATTGCCTAAGTCGAGTAAACAAATTTTCCTAATCTTTCTGTTCAAGCGCCATCTAC,0.889 RPM ratio (pull-down/input)

# Source: PMC12820563, “FoxP3 forms a head-to-head dimer in vivo and stabilizes its multimerization on adjacent microsatellites”
